This is an account of results in PubChem BioAssay.

Molecules are shown by their SMILES. Calls of active or inactive are those of the source.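 Rule for the calls, unless noted: active = inhibition at or above 50% at 10 µM; inactive = inhibition below 50%.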

Experiment [1] in a line: inhibitors of TNFa-induced NFkB p65 translocation, primary screen, imaging, HUVEC, MLSMR starter and 10KST1 sets (AID 438;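 active = inhibition above 20% together with a positive visual image hit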;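 note: compound added about 3h40 before a 20 min TNFalpha stimulation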;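 for inhibition: signal is the nuclear over cytoplasmic p65 intensity ratio per well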). As to conditions: HUVEC TNFa-induced p65 nuclear translocation; cell count: measured here: nuclei count (cytotoxicity indicator), at 2.08 µM; inhibition: at 2 µM, stronger effect = higher value, 0% TNFa-plus-vehicle, 100% no-TNFa wells.
Experiment [2] is described as follows: inhibitors of mutant huntingtin aggregation, primary screen, imaging, exon1htt(103Q)mCFP cells, high-content imaging (AID 483;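 active = visual image review flags a hit and inhibition of aggregation exceeds 20%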;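 note: compound exposure lasted 3 days before fixation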;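 for nuclei count: percent of the per-plate median nuclei count of sample wells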). The following applies: exon1htt(103Q)mCFP cell line, aggregate imaging, at 2 µM; inhibition of aggregation: stronger effect = higher value; nuclei count: measured here: cell count, toxicity.
Experiment [3] is described as follows: inhibitors of E-selectin induction by TNFa, primary screen, imaging, HUVEC, immunofluorescence, MLSMR starter and 10KST1 sets (AID 487;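 active = visually confirmed hit in the image check and inhibition above 20%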;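 for inhibition: signal is fraction of cell area covered by stained E-selectin grains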;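 for nuclei count: 100% = median nuclei count of all wells on the same plate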). The following applies: HUVEC TNFalpha-induced E-selectin immunofluorescence imaging, at 2 µM; inhibition: stronger effect = higher value; nuclei count: measured here: cell number, toxicity.
In experiment [4] the target is Voltage-gated potassium channel subunit beta-2 (Rattus norvegicus) (UniProt P62483). Kind of experiment: KvBeta enzyme negative modulators, primary screen, biochemical, NADPH fluorescence (AID 622;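 active = fluorescence slope higher than the sample average by over 3 SD, cut at about -0.22 in these data, passing the limit was not always enough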;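 note: slope of raw intensity against log time taken from 70 to 1610 s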). As to conditions: recombinant KvBeta, 4-cyanobenzaldehyde reduction, at 10 µM, stronger effect = higher value.
Experiment [5] shares this target. Kind of experiment: KvBeta positive modulators, primary screen, biochemical, NADPH fluorescence (AID 623;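 active = NADPH fluorescence slope more negative than the mean of all samples by about 3 SD, 99.7% confidence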;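 note: fluorescence intensity change per second fitted from 20 to 320 s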). As to conditions: Recombinant KvBeta, NADPH fluorescence decrease slope, 10 min; at 10 µM; stronger effect = lower value.
For experiment [6], the target named is Alpha-2C adrenergic receptor (Homo sapiens) (UniProt P18825). Kind of experiment: modulators of alpha2C/GIRK thallium flux, primary screen, cell-based, HEK293 alpha2C/GIRK1/2 (AID 624;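 active = fluorescence slope after compound addition differing from the mean of all screened samples at 99.7% confidence, in either direction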;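 note: slope of fluorescence ratio to pre-addition baseline per second over 15 to 24 s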). As to conditions: thallium flux BTC fluorescence, at 10 µM, actives lie on both sides.
Experiment [7] in a line: inhibitors of Sendai virus-induced IRF3 signaling, primary screen, TLR/RLR signaling modifier project, cell-based, Sendai virus stimulus, luciferase, 10K MLSCN set (AID 602276).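 Note: firefly luciferase from ISG56 promoter only with Renilla not read in this screen; 0% = Sendai virus plus DMSO and 100% = medium plus DMSO without virus.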 The following applies: HEK293 RL24 IRF3 luciferase reporter, at 10 µM, stronger effect = higher value. In general terms: Reporter assays use an easily measured gene product as a stand-in for the process of interest.

The nature of experiment [8]: inhibitors of poly I:C-induced TLR3 signaling, primary screen, cell-based, poly I:C stimulus, luciferase, 10K MLSCN set (AID 602277;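 active = inhibition of the reporter signal at or above 50%; inactive = inhibition below 50%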). The following applies: HEK293-TLR3 RL24 IRF3 luciferase reporter, at 10 µM, stronger effect = higher value.

Alpha-2C adrenergic receptor (Homo sapiens), sequence (P18825 whole entry, looked up): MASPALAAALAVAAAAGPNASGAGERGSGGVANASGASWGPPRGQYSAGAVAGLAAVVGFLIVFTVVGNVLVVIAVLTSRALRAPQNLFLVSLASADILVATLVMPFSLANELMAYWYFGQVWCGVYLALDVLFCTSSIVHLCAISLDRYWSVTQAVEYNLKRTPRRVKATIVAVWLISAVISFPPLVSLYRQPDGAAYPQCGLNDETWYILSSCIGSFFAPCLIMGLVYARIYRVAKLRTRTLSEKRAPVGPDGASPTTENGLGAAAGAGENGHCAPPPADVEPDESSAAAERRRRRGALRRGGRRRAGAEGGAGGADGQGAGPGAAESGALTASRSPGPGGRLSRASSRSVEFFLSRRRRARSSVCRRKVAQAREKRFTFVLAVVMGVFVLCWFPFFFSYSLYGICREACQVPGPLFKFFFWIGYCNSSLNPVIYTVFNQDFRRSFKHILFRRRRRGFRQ
Voltage-gated potassium channel subunit beta-2 (Rattus norvegicus), sequence (P62483 whole entry, looked up): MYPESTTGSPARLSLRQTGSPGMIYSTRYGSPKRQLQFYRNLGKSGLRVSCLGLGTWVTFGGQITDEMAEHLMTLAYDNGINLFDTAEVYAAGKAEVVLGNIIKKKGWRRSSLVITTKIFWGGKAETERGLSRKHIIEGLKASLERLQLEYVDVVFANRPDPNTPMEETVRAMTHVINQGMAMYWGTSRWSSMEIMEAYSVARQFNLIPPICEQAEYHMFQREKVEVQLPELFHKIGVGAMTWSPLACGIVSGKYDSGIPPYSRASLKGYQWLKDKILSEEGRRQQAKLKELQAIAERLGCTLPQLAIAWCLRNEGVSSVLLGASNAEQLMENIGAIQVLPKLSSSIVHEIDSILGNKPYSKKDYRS

The inhibition is the relative decrease from the control value, in per cent. Turning to `CCOc1ccccc1NC(=O)CN(c1ccc(C)cc1)S(=O)(=O)c1c(C)noc1C`, the cell count in experiment [1] amounted to 322. Further, the inhibition in experiment [1] was 2.2% (inactive); in experiment [3], 35.2% (inactive); in experiment [7] it was 6.02% (inactive); in experiment [8] it was 28.1% (inactive). Besides, the inhibition of aggregation in experiment [2] was 20.6% (inactive). Further, the nuclei count was 97.9% in experiment [2] and 64.7% in experiment [3]. Further, the fluorescence slope in experiment [4] is -0.606 (inactive). Also, in experiment [5], the NADPH fluorescence slope was -6.6e-05 (inactive). Also, the slope in experiment [6] is 0.00658 (inactive).
Turning to `COc1ccc(CCNS(=O)(=O)c2ccc3oc(C(=O)O)c(C)c3c2)cc1OC`, the cell count in experiment [1] is 612. Moreover, the inhibition was -11.4% (inactive) in experiment [1], -32% (inactive) in experiment [3], 12.5% (inactive) in experiment [7] and 21.9% (inactive) in experiment [8]. The inhibition of aggregation in experiment [2] was 3.9% (inactive). Also, the figures for the nuclei count in experiment [2] and in experiment [3] were 107% and 114%, respectively. The fluorescence slope in experiment [4] was -0.444 (inactive). In experiment [5], the NADPH fluorescence slope is 6.2e-05 (inactive). Moreover, in experiment [6], the slope was 0.00543 (inactive).
In the case of `Cc1cc2c(cc1C)-c1nnnn1C(C)(C)C2`, the cell count in experiment [1] was found to be 655. Besides, the inhibition is 2.4% (inactive) in experiment [1], 67.5% (active) in experiment [3], -16.2% (inactive) in experiment [7] and 82.3% (active) in experiment [8]. Also, the inhibition of aggregation in experiment [2] is 13.2% (inactive). Besides, the nuclei count in experiment [2] came out at 91.6%; in experiment [3], 88.2%. Besides, the fluorescence slope in experiment [4] is -0.421 (inactive). Besides, in experiment [5], the NADPH fluorescence slope was -3e-05 (inactive). Besides, the slope in experiment [6] was 0.00748 (inactive).
Turning to `CC(C)Oc1ccc(N2CC(C(=O)Nc3ccccc3F)CC2=O)cc1` (stereo not drawn), in experiment [1], the cell count amounted to 804. In addition, the inhibition in experiment [1] was 3.6% (inactive); in experiment [3] it was -110% (inactive); in experiment [7], 4.3% (inactive); in experiment [8] it was 37.6% (inactive). Besides, the inhibition of aggregation in experiment [2] is -2% (inactive). Further, the nuclei count in experiment [2] was 103%; in experiment [3], 128%. Besides, in experiment [4], the fluorescence slope is -0.438 (inactive). Besides, the NADPH fluorescence slope in experiment [5] was 6.3e-06 (inactive). Besides, in experiment [6], the slope was 0.00384 (inactive).
Consider `CCOC(=O)CCCOC(=O)c1ccc(S(=O)(=O)N(C)C)cc1`, for which the cell count in experiment [1] stood at 374. The inhibition is -12.5% (inactive) in experiment [1], -8.8% (inactive) in experiment [3], 0.818% (inactive) in experiment [7] and 10.6% (inactive) in experiment [8]. Further, in experiment [2], the inhibition of aggregation was 2.8% (inactive). In addition, the results for the nuclei count in experiment [2] and in experiment [3] were 67.5% and 106%, respectively. Moreover, the fluorescence slope in experiment [4] is -0.454 (inactive). In addition, the NADPH fluorescence slope in experiment [5] is -4.3e-05 (inactive). Besides, the slope in experiment [6] is 0.00644 (inactive).
`O=C(c1ccc(COc2c(F)c(F)c(F)c(F)c2F)o1)N1CCOCC1`: in experiment [1], the cell count was found to be 701. Moreover, the inhibition in experiment [1] is 2.8% (inactive); in experiment [3], -25% (inactive); in experiment [7], 10.5% (inactive); in experiment [8], 33.9% (inactive). The inhibition of aggregation in experiment [2] was 26.7% (inactive). Besides, the nuclei count came out at 79.8% in experiment [2] and 105% in experiment [3]. The fluorescence slope in experiment [4] is -0.58 (inactive). Also, the NADPH fluorescence slope in experiment [5] was -3.8e-05 (inactive). For the same compound, the slope in experiment [6] is 0.0055 (inactive).
Turning to `O=S(=O)(c1ccc2nc(Cc3cccc(C(F)(F)F)c3)[nH]c2c1)N1CCOCC1`, in experiment [1], the cell count came to 383. The inhibition is 1% (inactive) in experiment [1], -277% (inactive) in experiment [3], 11.9% (inactive) in experiment [7] and 26.3% (inactive) in experiment [8]. Further, the inhibition of aggregation in experiment [2] is 0% (inactive). For the same compound, the nuclei count in experiment [2] was 88.3%; in experiment [3] it was 105%. In addition, the fluorescence slope in experiment [4] is -0.615 (inactive). For the same compound, the NADPH fluorescence slope in experiment [5] was -2.8e-06 (inactive). Further, the slope in experiment [6] is 0.00522 (inactive).
`Cc1ccc(-n2nc(C)c3cc(C(=O)O)sc32)cc1`: the cell count in experiment [1] came out at 369. Moreover, the inhibition is 6.3% (inactive) in experiment [1], -140% (inactive) in experiment [3], 12.6% (inactive) in experiment [7] and 33.9% (inactive) in experiment [8]. Moreover, the inhibition of aggregation in experiment [2] is 11.1% (inactive). For the same compound, the nuclei count in experiment [2] turned out to be 90.3%; in experiment [3], 97.4%. Besides, the fluorescence slope in experiment [4] was -0.191 (inactive). Further, in experiment [5], the NADPH fluorescence slope was -5e-05 (inactive). Besides, the slope in experiment [6] was 0.00582 (inactive).
`Brc1ccccc1-c1nc(-c2ccccc2)no1`: the cell count in experiment [1] came out at 428. Besides, the inhibition in experiment [1] is 2.3% (inactive); in experiment [3], -25.4% (inactive); in experiment [7], -15.5% (inactive); in experiment [8], -39.8% (inactive). For the same compound, the inhibition of aggregation in experiment [2] was -23% (inactive). Further, the values for the nuclei count in experiment [2] and in experiment [3] were 94% and 114%, respectively. The fluorescence slope in experiment [4] is -0.45 (inactive). Moreover, in experiment [5], the NADPH fluorescence slope was 2.8e-05 (inactive). Further, the slope in experiment [6] was 0.00389 (inactive).
As for `CCN(CC)CCCN1C(=O)C(O)=C(C(=O)c2ccco2)C1c1ccc(C)o1` (stereo not drawn), in experiment [1], the cell count turned out to be 330. Also, the inhibition in experiment [1] is 22.9% (inactive); in experiment [3] it was -22.2% (inactive); in experiment [7] it was 8.72% (inactive); in experiment [8], 8.23% (inactive). Besides, the inhibition of aggregation in experiment [2] is -17.3% (inactive). The values for the nuclei count in experiment [2] and in experiment [3] were 106% and 99.7%, respectively. Moreover, in experiment [4], the fluorescence slope was -0.607 (inactive). For the same compound, the NADPH fluorescence slope in experiment [5] was -3.7e-05 (inactive). For the same compound, in experiment [6], the slope was 0.00682 (inactive).
Regarding `CC(Sc1nc(-c2ccccc2)cc(C(F)(F)F)n1)C(=O)N1CCC(C(N)=O)CC1` (stereo not drawn), in experiment [1], the cell count is 446. The inhibition in experiment [1] was 7.2% (inactive); in experiment [3], -45.8% (inactive); in experiment [7], 17.5% (inactive); in experiment [8] it was 24.5% (inactive). For the same compound, in experiment [2], the inhibition of aggregation is 8.9% (inactive). For the same compound, the nuclei count worked out at 97.1% in experiment [2] and 126% in experiment [3]. Moreover, the fluorescence slope in experiment [4] was -0.455 (inactive). The NADPH fluorescence slope in experiment [5] is -8.9e-05 (inactive). Further, in experiment [6], the slope is 0.00612 (inactive).
Take `CCN1CCN(c2ncnc3c2cnn3-c2ccc(C)cc2C)CC1`: the cell count in experiment [1] worked out at 561. Further, the inhibition was 1.3% (inactive) in experiment [1], 1.5% (inactive) in experiment [3], 10.8% (inactive) in experiment [7] and 18.9% (inactive) in experiment [8]. In experiment [2], the inhibition of aggregation is -28.5% (inactive). Besides, the nuclei count in experiment [2] was 94.2%; in experiment [3], 112%. Moreover, the fluorescence slope in experiment [4] was -0.538 (inactive). Further, the NADPH fluorescence slope in experiment [5] was -1.4e-05 (inactive). Moreover, the slope in experiment [6] is 0.00772 (inactive).
For `Cc1ccc(Cl)cc1N1CCN(C(=O)CN2C(=O)c3cccc4cccc2c34)CC1`, the cell count in experiment [1] was found to be 771. In addition, the inhibition is -7.2% (inactive) in experiment [1], -11.6% (inactive) in experiment [3], 9.95% (inactive) in experiment [7] and 8.22% (inactive) in experiment [8]. Besides, the inhibition of aggregation in experiment [2] is -2.2% (inactive). Besides, the nuclei count in experiment [2] was found to be 89.4%; in experiment [3] it was 101%. The fluorescence slope in experiment [4] is -0.341 (inactive). Further, the NADPH fluorescence slope in experiment [5] was 4.7e-06 (inactive). Besides, the slope in experiment [6] was 0.0104 (active).
